# Assay outcomes: PubChem BioAssay, National Center for Advancing Translational Sciences (NCATS)
# ELG1 repair inh – blocks ELG1-dependent DNA repair in HEK293T cells; 330,000 tested, 2.3% active; HEK293T ELG1-luciferase reporter, luminescence, 16 h; DNA damage induced by 5-fluorouridine; Potency, µM (top dose mostly 46.1 µM), actives largely listed as inhibitors; also: nearly all actives have a fitted effect of over 55% in size
#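 HEK293T cells expressing luciferase-tagged ELG1 (2,000/well) received 5-Fluorouridine plus compound or DMSO for 16 hr at 37 °C. Luciferase was read by ONE-Glo luminescence after 30 min at room temperature.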
# Giardia killer – kills Giardia lamblia. activity change, % at 7.66 µM, hits read low. Giardia lamblia trophozoite viability. 340,000 tested, 0.15% active; in the data active = activity change below about -80%; inconclusive = between about -30% and that limit;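 also: parasites exposed to compound for two days anaerobically before the ATP read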
#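 Luminescent ATP signal served as the viability read-out, measured 15-30 min after adding ATP detection reagent to trophozoites that had been incubated with compounds for 48 hrs at 37 deg C anaerobically at 100 cells/well.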
# IL1B secr inh – inhibitors of inflammasome signaling (IL-1 beta secretion) | THP-1 LPS/ATP IL-1B secretion, AlphaLISA, 16 h; active compounds read low | activity change, % at 57.5 µM | 360,000 tested, 4.7% active | AID 743279; in the data active = activity change below about -50%; inconclusive = mostly about -30% to -49%
#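 Secreted IL-1B measured by AlphaLISA bead assay after 16 h compound exposure of THP-1 cells; compounds (final up to 57.5 uM) added 1 h before LPS (250 ng/mL) and ATP (1.25 mM) stimulation; lower signal means less secretion.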
# DT40 TDP1 CPT – growth inhibition of DT40 Tdp1-/-;hTDP1 cells with camptothecin (screen for TDP1 inhibitors); chicken DT40 Tdp1-/-;hTDP1 cells + 20 nM CPT, ATP luminescence, 48 h; Potency, µM (titrated, usually from 46.2 µM), hits mostly inhibitors; 420,000 tested, 12% active; AID 686979; also: nearly all actives have a fitted effect of over 55% in size
#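 Chicken DT40 Tdp1-/- cells complemented with human TDP1, 400 cells/well, exposed to compounds plus 20 nM camptothecin for at least 48 h at 37 C; viability read as ATP content by CellTiter-Glo luminescence.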
# TDP1 cell noCPT – qHTS for Inhibitors of human tyrosyl-DNA phosphodiesterase 1 (TDP1): qHTS in cells in absence of CPT. DT40 Tdp1-/- hTDP1 cells, no CPT, ATP luminescence, 48 h. 420,000 tested, 15% active. Potency, µM (titrated, usually from 46.2 µM), actives largely listed as inhibitors; also: nearly all actives have a fitted effect of over 55% in size
#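 Cells were dispensed at 400 per well, compounds added by pin tool, plates incubated ≥48 hr at 37 °C, then CellTiter-Glo added for 30 min at room temperature before luminescence reading. Line: DT40 Tdp1-/- complemented with hTDP1; camptothecin omitted.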
# TDP1 block – inhibitors of human tyrosyl-DNA phosphodiesterase TDP1; 350,000 tested, 0.28% active; Q9NUW8; recombinant TDP1, AlphaScreen DNA substrate cleavage; Potency, µM (top dose mostly 130 µM), most hits filed as inhibitors; also: nearly all actives have a fitted effect of over 40% in size
# Target sequence (Q9NUW8 whole entry, looked up): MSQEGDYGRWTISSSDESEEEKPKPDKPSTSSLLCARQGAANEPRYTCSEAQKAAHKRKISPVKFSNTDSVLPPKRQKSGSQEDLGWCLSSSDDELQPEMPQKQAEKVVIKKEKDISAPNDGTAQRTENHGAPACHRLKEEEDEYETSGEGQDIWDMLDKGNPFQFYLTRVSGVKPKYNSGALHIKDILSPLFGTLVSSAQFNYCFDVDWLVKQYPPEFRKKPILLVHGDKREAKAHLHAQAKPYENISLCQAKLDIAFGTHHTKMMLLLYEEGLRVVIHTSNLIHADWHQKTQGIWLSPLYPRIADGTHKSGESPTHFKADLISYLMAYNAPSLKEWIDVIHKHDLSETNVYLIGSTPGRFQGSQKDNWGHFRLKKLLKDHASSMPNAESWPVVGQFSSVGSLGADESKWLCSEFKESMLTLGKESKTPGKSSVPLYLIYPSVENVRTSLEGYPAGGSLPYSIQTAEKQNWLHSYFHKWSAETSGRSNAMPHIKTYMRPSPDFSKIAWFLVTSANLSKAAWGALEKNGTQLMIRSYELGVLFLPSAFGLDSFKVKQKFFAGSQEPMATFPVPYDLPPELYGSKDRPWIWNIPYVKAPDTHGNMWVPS
#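 Here, a 5' biotin and 3' phosphotyrosine-FITC DNA oligonucleotide reports Tdp1 activity: intact substrate bridges AlphaScreen beads, while cleavage leaves a 3' phosphate and drops signal. All incubations at room temperature.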
# Hits are given with their value; . = inactive; ? = inconclusive; / = no result shown; [ ] = dose if it differs, or a comment. A selection: hits, their analogues and other compounds. The true share with any hit is near 19%. Unless noted, calls follow the shape of the dose curve; as a rule, active = well fitted curve in the direction sought with a large enough effect; inconclusive = small, poorly fitted or top-dose-only effect, or another doubt; inactive = no such curve, though single readings can be large; an effect the other way counts as inactive or inconclusive.
SMILES,ELG1 repair inh,Giardia killer,IL1B secr inh,DT40 TDP1 CPT,TDP1 cell noCPT,TDP1 block
O=C(Nc1cc(C(F)(F)F)ccc1Cl)C(Sc1cccc[n+]1[O-])c1ccccc1 (stereo not given),.,.,-96,4.6µM,4.6µM,.
COc1ccc(C(CNC(=O)c2ccc(-c3ccccc3Cl)o2)N2CCCC2)cc1 (stereo not given),/,/,.,5.2µM,4.1µM,/
CCOc1ccc(OCC)c(-c2c(=O)n(OCc3ccc(C(C)(C)C)cc3)c3ccccc3[n+]2[O-])c1,?,.,.,21µM,18µM,.
COc1cc(OC)c(OC)cc1/C=N/NC(=O)c1ccc2nc[nH]c2c1,.,.,.,.,.,.
Cc1cn2c(=O)cc(COC(=O)c3ccccc3F)nc2s1,/,/,/,.,.,.
COc1cccc(CNC(=O)CN2C(=O)COc3ccc(S(=O)(=O)Nc4ccccc4)cc32)c1,/,/,/,?,.,.
CC(=O)c1ccc(OCCCC(=O)N2CCN(S(=O)(=O)c3cccs3)CC2)cc1,?,.,.,?,12µM,.
COC(=O)c1cc(S(=O)(=O)Nc2cccc(-c3ccno3)c2)c[nH]1,/,/,.,12µM,7.3µM,/
Cc1ccccc1-c1nc(-c2ccc(NC(=O)c3cccs3)cc2)no1,?,.,?,23µM,?,.
Nc1nc(N)c2c(OCc3ccc(C(F)(F)F)cc3)cccc2n1,/,/,/,5.01µM,3.16µM,/
CCOc1ncccc1C(=O)Nc1cccc(-c2nc3cccnc3s2)c1,.,.,.,?,13µM,.
Cc1cc(Nc2cccc(Cl)c2)nc2ccc(NC(=O)c3cccc(N(C)C)c3)cc12,/,/,/,13µM,7.3µM,.
CCOc1cccc2cc(C(=O)NC(C)c3ccccc3)c(=N)oc12 (stereo not given),.,.,.,?,26µM,.
Cc1cccc(CN2C(=O)c3ccccc3S(=O)(=O)c3ccc(C(=O)OCC4CCCO4)cc32)c1 (stereo not given),/,/,/,.,.,.
Cc1cccc(N(C)C(=O)c2cnn(-c3ccccc3)c2C)c1,.,.,.,.,?,/
C[C@@H]1CN([C@@H](C)CO)C(=O)c2cc(Br)cnc2O[C@@H]1CN(C)S(C)(=O)=O,/,/,.,.,.,/
Clc1ccccc1-c1nn2c(Cn3cnc4ccccc43)nnc2s1,.,.,.,?,?,.
Cc1cc(C)cc(Oc2coc3cc(OCC(=O)NC4CCCCC4)ccc3c2=O)c1,/,/,/,?,21µM,/
Cc1ccccc1N(C(=O)c1snc(C(N)=O)c1N)C(C(=O)NCC1CCCO1)c1ccc(N(C)C)cc1 (stereo not given),.,.,.,?,?,/
C(=C\c1ccccn1)/c1ccccn1,?,.,.,.,.,.
CCn1cc(C(=O)N2CCN(c3ccc(OC)cc3)CC2)c2cc(OC)c(OC)cc2c1=O,.,.,.,.,.,.
COc1ccc2c(/C=C/c3cc[n+](C)cc3)c[nH]c2c1,.,.,.,9.2µM,7.31µM,/
C[C@H](c1ccccc1)N1C(=O)[C@H]2[C@@H]3[C@H](O)[C@H](O)CC(=O)[C@H]3CC[C@H]2C1=O,/,/,/,/,/,.[21 µM]
CC(C)S(=O)(=O)c1csc(C(=O)Nc2ccc(F)cc2)c1N,?,.,.,21µM,?,/
CCOc1cc(CNC(=O)C2COc3ccccc3C2)cc(OCC)c1OCC (stereo not given),/,/,/,14.6µM,?,.
SMILES,ELG1 repair inh,Giardia killer,IL1B secr inh,DT40 TDP1 CPT,TDP1 cell noCPT,TDP1 block
O=S(=O)(c1ccccc1)n1nc(-c2ccco2)nc1NCc1ccccc1,/,/,/,?,.,.
O=C1OCC2OC(O)C(O)C(O)C2OC(=O)c2cc(O)c(O)c(O)c2-c2c(O)c(O)c3oc(=O)c4c(c(O)c(O)c5oc(=O)c2c3c54)-c2c1cc(O)c(O)c2O (stereo not given),.,/,/,/,/,0.14µM
Cc1onc(-c2c(F)cccc2Cl)c1C(=O)NC1CCCCCC1,.,.,.,?,29.1µM,/
O=C(NCc1nc(-c2ccc(C(F)(F)F)cc2)no1)Nc1ccc(OC(F)(F)F)cc1,.,.,-90.1,?,8.2µM,.
CCC(CC)C(=O)N1CCc2cc(OC)c(OC)cc2C1COc1ccc(C(=O)OC)cc1 (stereo not given),/,/,/,?,?,.
CCCCCC1C(=O)C[C@@H]2CCN3C(=O)CCC[C@H]1[C@H]23 (stereo not given in full),.,.,.,.,?,.
COc1ccc(OC)c(NC(=O)CN(C)CC(=O)Nc2ccccc2Br)c1,?,.,.,.,?,.
COc1ccc(S(=O)(=O)N2CCN(C(=O)c3cc(-c4ccc(Br)cc4)n[nH]3)CC2)cc1OC,23µM,.,/,9.2µM,7.3µM,.
COc1ccc2c(c1)Cc1sc(NC(=O)c3cccnc3)nc1-2,.,.,?,?,20.6µM,.
Cc1ccc2nc(Cl)c3cc(C(=O)NCCCN(C)Cc4ccccc4)sc3c2c1,/,/,/,?,10µM,.
COc1nc(N)nc2c1ncn2C1OC(CO)CC1O (stereo not given),/,.,.,1µM,1.5µM,/
CCOc1cc(/C=C2\SC(=N)N(c3nccs3)C2=O)ccc1OCCN1CCOCC1,?,?,.,16.4µM,20.6µM,.
COc1ccc(-c2cc3nc(C)cc(N4CC(C)CC(C)C4)n3n2)cc1 (stereo not given),?,.,.,?,18µM,.
CCOc1ccccc1C(O)C1=CC(=O)c2ccccc2C1=O (stereo not given),/,.,.,?,?,/
O=C(Nc1cccc(Cl)c1)c1ccc2sc([C@@H]3O[C@H](CO)[C@H](O)[C@H](O)[C@H]3O)nc2c1,/,/,.,.,.,/
COc1ccc(CCC(C)NCCc2ccc(Cl)cc2Cl)cc1 (stereo not given),.,.,-51,?,23µM,.
COc1ccccc1CN1CCCC2(CCN(C(=O)c3cnccn3)CC2)C1,/,/,/,?,.,/
COc1ccc(CN2CCCC(n3cc(C(=O)N4CCCCC4)nn3)C2)c(OC)c1 (stereo not given),/,/,/,.[9.04 µM],.,/
CC(=O)c1cccc(Nc2nc(-c3cccc(C)c3)nc3ccccc23)c1,/,/,/,20.6µM,5.8µM,/
Cc1cccc(Nc2nc(-c3ccc(O)c(O)c3)cs2)n1,?,.,.,2.1µM,1.6µM,.
CCOC(=O)c1cnc(-n2nc(C)cc2C)nc1NNc1nc(-c2ccccc2)cc(-c2ccccc2)n1,5.17µM,.,.,3.66µM,3.26µM,.
CCN(C(=O)COC(=O)C1=COCCO1)c1ccccc1,.,.,.,.,6.51µM,.
